# “And” between values parts separate entries of the source, which are not always exact repeats. Identical values can stand only once. Inconclusive results are not listed. More than one record can exist for a structure, and the calls need not agree. The source made the active and inactive calls. The calls were made as follows: active = hit-call score of the fitted dose curve at least 0.9, where 1 is the maximum; inconclusive = response in the unintended direction; inactive = score below 0.9.
# Target: Luciferin 4-monooxygenase (Photinus pyralis) (UniProt P08659)
# Sequence (P08659 whole entry, looked up): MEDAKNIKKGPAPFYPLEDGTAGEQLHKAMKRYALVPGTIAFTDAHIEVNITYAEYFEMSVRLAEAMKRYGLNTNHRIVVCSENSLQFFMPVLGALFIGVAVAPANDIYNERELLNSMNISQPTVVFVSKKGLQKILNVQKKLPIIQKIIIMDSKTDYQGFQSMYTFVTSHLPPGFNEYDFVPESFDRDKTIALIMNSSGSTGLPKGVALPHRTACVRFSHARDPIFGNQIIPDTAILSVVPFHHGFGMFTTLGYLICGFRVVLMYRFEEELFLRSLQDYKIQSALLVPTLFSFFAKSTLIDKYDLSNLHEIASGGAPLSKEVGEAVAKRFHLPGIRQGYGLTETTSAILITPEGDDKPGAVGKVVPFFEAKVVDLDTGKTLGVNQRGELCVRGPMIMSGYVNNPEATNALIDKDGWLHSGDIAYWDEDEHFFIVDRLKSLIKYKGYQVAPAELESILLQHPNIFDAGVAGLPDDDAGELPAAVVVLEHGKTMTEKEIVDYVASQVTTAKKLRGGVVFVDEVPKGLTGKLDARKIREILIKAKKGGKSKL
# Assay: CCTE_Simmons_QuantiLum_inhib_2: CCTE's Firefly Luciferase Inhibition Assay, Simmons Lab (AID 2283767);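 as to AC50: potency for inhibitors that lower luciferase luminescence relative to DMSO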
# Experimental: CCTE_Simmons_QuantiLum_inhib_2 is a biochemical, single-readout assay that uses purified luciferase enzyme in a cell-free assay.Measurements were taken 0.5 hour after chemical dosing in a 384-well plate.CCTE_Simmons_QuantiLum_inhib_2 is the assay component measured from the CCTE_Simmons_QuantiLum_inhib_2 assay. It is designed to make measurements of enzyme activity, a form of enzyme reporter, as detected with bioluminescence signals by Luciferase-coupled Quantilum levels technology. This is a secondary assay to CCTE_Simmons_AUR_TPO to evaluate nonspecific enzyme inhibition.Data from the assay component CCTE_Simmons_QuantiLum_inhib_2 was analyzed at the endpoint, CCTE_Simmons_QuantiLum_inhib_2, in the positive analysis fitting direction relative to DMSO as the negative control and baseline of activity. Using a type of enzyme reporter, measures of enzyme activity for loss-of-signal activity can be used to understand inhibition of firefly luciferase. This is an assay endpoint to indicate nonspecific protein inhibition for comparison to aeid 1508 for thyroperoxidase inhibition. To generalize the intended target to other relatable targets, this assay endpoint is annotated to the oxidoreductase intended target family, where the subfamily is monooxygenase.
# Quanti-Lum recombinant luciferase (Promega; Madison, Wisconsin) was diluted to 76.9 ng/ml with 200mM potassium phosphate buffer supplemented with 1 mg/ml bovine serum albumin and 65ul (5ng recombinant luciferase) per well was dispensed into opaque, white 384-well plates (Greiner, BioExpress) using an automated liquid handler (BioTek MicroFlo) with a plastic 5 ul tubing cassette. Test compounds were administered using the HDRT as described earlier to achieve a 0.5% final DMSO concentration. Microplates were incubated at 37C in the dark for 30min to mimic the AUR-TPO assay conditions. Luciferase detection reagent (25 ul per well; 9.2 mM dithiothreitol, 75uM Coenzyme A, 147uM dATP, 150uM D-luciferin, 8.9 mM Tricine, 297uM (MgCO3)4.Mg(OH)2.5H20, 742uM MgSO4, 27.8uM EDTA, pH 7.8, final assay concentrations) was then added using a BMG Clariostar plate reader equipped with syringe injectors (BMG LabTech; GmbH). Plates were read using a kinetic luminescence protocol (top read) whereby each well was individually injected with luciferase detection reagent immediately prior to measurement. Three biological replicates of technical singles were run for every chemical concentration tested. A titrated range of LUCINH2 served as a positive control on each plate of the luciferase inhibition screening assay. Test chemicals were administered as a titrated series of 8 concentrations from 5 nM up to 87.5 uM [final] for 30 minutes prior to single endpoint detection. Dimethylsulfoxide [DMSO] was used as the vehicle control. Luciferase Inhibitor I [2-(5-(2-Methoxyphenyl)-1,2,4-oxadiazol-3-yl)pyridine] was used as the positive control and was administered as a titrated series of 8 concentrations from 1 nM up to 100 uM [final].
SMILES,outcome,AC50
CC(C)(C)c1cc(O)ccc1O,inactive,79.7 µM (active) and 80.7 µM (active)
CC1(C)CCC(Cc2ccc(Cl)cc2)C1(O)Cn1cncn1 (stereo not drawn),inactive,
CC1(C)Cc2cccc(O)c2O1,inactive,
O=C(O)C(F)(F)C(F)(F)C(F)(F)C(F)(F)C(F)(F)C(F)(F)F,inactive,
CCCCCCCCSC(=O)Oc1cc(Cl)nnc1-c1ccccc1,,81.7 µM (active)
OCc1ccco1,inactive,
COP(=O)(OC)O/C(=C\Cl)c1cc(Cl)c(Cl)cc1Cl,inactive,
CC(C)(C)CC(C)(C)c1ccc(O)cc1,inactive,
CCC1(c2ccc(N)cc2)CCC(=O)NC1=O (stereo not drawn),inactive,
NNC(=S)NN,inactive,
CCOP(=S)(OCC)SCSP(=S)(OCC)OCC,inactive,
CCOP(=S)(OCC)Oc1nc(Cl)c(Cl)cc1Cl,inactive,
CC(C)c1cccc(C(C)C)c1O,inactive,
O=C(Nc1ccc2[nH]ccc2c1)c1cc2cc(F)ccc2n1Cc1cccc(F)c1,,33.3 µM (active)
Oc1cccc2cccnc12,inactive,
CCCCCCCCc1ccc(O)cc1,inactive,
CC(C)(c1ccccc1)c1ccc(O)c(C(C)(C)c2ccccc2)c1,inactive,
CC(C)(c1ccc(OCC2CO2)cc1)c1ccc(OCC2CO2)cc1 (stereo not drawn),inactive,
CC12CC1(C)C(=O)N(c1cc(Cl)cc(Cl)c1)C2=O (stereo not drawn),inactive,
CCOC(=O)Nc1cccc(OC(=O)Nc2ccccc2)c1,,29.1 µM (active)
Cc1ccc2ccccc2c1C,inactive,
CCC(C)(C)c1ccc(O)c(C(C)(C)CC)c1,inactive,
Clc1ccc(COC(Cn2ccnc2)c2ccc(Cl)cc2Cl)cc1 (stereo not drawn),inactive,
Cc1ccccc1N,inactive,
Cc1ccc(N)cc1Cl,inactive,
COP(=S)(OC)Oc1ccc(Sc2ccc(OP(=S)(OC)OC)cc2)cc1,,53.8 µM (active)
C[C@H]1CCCC(=O)CCC/C=C/c2cc(O)cc(O)c2C(=O)O1,inactive,
